Screens from PubChem.
A selection: hits, their analogues and other compounds. The true share with any hit is near 1.5%.
WRN helicase inh: blocks human WRN helicase | Q14191 | 360,000 compounds, 0.46% hits | Potency, µM (doses to about 114 µM), for the others: at the top dose activity change, negative = inhibition, most hits filed as inhibitors | WRN helicase unwinding, fluorescent forked duplex, kinetic; also: potency is read from the fitted curve at half-maximal effect; % is scaled to controls: 0 for no effect and ±100 for the full control effect; nearly all actives have a fitted effect of over 55% in size
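Screening of the MLSMR collection measured strand separation of a quenched forked DNA duplex (100 nM) by 20 nM WRN with 2 mM ATP, all final. Compounds were preincubated with enzyme 15 min at room temperature.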
FEN1 inh-1: human FEN1 inhibition. Potency, µM (highest dose often 114 µM), without a hit: top-dose activity change, negative = inhibition, most hits filed as inhibitors. 390,000 compounds, 0.35% hits. AID 588795. Recombinant FEN1 flap cleavage, fluorescence, 15 min. P39748; also: potency is read from the fitted curve at half-maximal effect; % is scaled to controls: 0 for no effect and ±100 for the full control effect; nearly all actives have a fitted effect of over 65% in size
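Enzyme 10 nM, 15 min RT preincubation with compound; start with substrate 50 nM final; reads at 0 and 15 min; qHTS titration, four-parameter Hill fit.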
APE1 inh: inhibitors of human APE1 endonuclease. P27695. recombinant APE1, TAMRA/BHQ-2 abasic DNA cleavage fluorescence. Potency, µM (doses to about 65.8 µM), inactives show at the top dose activity change, negative = inhibition, usual class: inhibitors. 350,000 compounds, 0.35% hits;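 also: potency is read from the fitted curve at half-maximal effect; plate controls were vehicle for no effect and reference inhibitor for full effect; nearly all actives have a fitted effect of over 55% in size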
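Endonuclease cleavage of a quenched abasic-site DNA duplex (50 nM) by APE1 (0.75 nM) was tracked by TAMRA dequenching. Compounds were preincubated with enzyme 15 min at room temperature; data normalized to buffer-only and DMSO wells plus NSC13755 control.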
RECQ1 inh: RECQ1 (human) helicase inhibition; P46063; RECQ1 DNA unwinding, red fluorescence kinetic read; Potency, µM (top dose mostly 57.3 µM), without a hit: at the highest dose activity, negative = inhibition, most hits filed as inhibitors; 240,000 compounds, 0.54% hits;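 also: potency is read from the fitted curve at half-maximal effect; plate controls were vehicle for no effect and no enzyme for full effect; nearly all actives have a fitted effect of over 30% in size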
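RECQ1T1 50 nM; forked duplex (20 bp + 30-nt ss tails) 200 nM, ATP 2 mM final; pH 8.0, 2 mM MgCl2, 2.5 ug/ml poly(dI-dC); 15 min compound preincubation; discontinuous kinetic read over 2 h at RT.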
PI5P4K alpha inh: inhibitors of human PI5P4K alpha; P48426; PI5P4Kalpha enzyme, ADP-Glo luminescence, 60 min; active compounds read low; max response, %; 330,000 compounds, 1.2% hits; active = max response of -50% or lower; inconclusive = between -30% and -50%; inactive = -30% or higher; also: value at the top dose of about 77 µM; % is scaled to controls: 0 for no effect and ±100 for the full control effect
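ADP-Glo luminescence end-point after a 60 min room-temperature kinase reaction. PI5P4Kalpha and substrate in HEPES pH 7.4 buffer with EGTA, 0.1% CHAPS and 5% DMSO; ATP at 5 microM final.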
BLM helicase inh: Bloom syndrome helicase (human) inhibition | AID 2528 | Potency, µM (titrated, usually from 56.1 µM), inactives show at the top dose activity change, negative = inhibition, most hits filed as inhibitors | recombinant BLM DNA unwinding, fluorescence dequenching | P54132 | 350,000 compounds, 0.2% hits;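 also: potency is read from the fitted curve at half-maximal effect; plate controls were vehicle for no effect and no enzyme for full effect; nearly all actives have a fitted effect of over 35% in size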
Target sequence (P54132 whole entry, looked up): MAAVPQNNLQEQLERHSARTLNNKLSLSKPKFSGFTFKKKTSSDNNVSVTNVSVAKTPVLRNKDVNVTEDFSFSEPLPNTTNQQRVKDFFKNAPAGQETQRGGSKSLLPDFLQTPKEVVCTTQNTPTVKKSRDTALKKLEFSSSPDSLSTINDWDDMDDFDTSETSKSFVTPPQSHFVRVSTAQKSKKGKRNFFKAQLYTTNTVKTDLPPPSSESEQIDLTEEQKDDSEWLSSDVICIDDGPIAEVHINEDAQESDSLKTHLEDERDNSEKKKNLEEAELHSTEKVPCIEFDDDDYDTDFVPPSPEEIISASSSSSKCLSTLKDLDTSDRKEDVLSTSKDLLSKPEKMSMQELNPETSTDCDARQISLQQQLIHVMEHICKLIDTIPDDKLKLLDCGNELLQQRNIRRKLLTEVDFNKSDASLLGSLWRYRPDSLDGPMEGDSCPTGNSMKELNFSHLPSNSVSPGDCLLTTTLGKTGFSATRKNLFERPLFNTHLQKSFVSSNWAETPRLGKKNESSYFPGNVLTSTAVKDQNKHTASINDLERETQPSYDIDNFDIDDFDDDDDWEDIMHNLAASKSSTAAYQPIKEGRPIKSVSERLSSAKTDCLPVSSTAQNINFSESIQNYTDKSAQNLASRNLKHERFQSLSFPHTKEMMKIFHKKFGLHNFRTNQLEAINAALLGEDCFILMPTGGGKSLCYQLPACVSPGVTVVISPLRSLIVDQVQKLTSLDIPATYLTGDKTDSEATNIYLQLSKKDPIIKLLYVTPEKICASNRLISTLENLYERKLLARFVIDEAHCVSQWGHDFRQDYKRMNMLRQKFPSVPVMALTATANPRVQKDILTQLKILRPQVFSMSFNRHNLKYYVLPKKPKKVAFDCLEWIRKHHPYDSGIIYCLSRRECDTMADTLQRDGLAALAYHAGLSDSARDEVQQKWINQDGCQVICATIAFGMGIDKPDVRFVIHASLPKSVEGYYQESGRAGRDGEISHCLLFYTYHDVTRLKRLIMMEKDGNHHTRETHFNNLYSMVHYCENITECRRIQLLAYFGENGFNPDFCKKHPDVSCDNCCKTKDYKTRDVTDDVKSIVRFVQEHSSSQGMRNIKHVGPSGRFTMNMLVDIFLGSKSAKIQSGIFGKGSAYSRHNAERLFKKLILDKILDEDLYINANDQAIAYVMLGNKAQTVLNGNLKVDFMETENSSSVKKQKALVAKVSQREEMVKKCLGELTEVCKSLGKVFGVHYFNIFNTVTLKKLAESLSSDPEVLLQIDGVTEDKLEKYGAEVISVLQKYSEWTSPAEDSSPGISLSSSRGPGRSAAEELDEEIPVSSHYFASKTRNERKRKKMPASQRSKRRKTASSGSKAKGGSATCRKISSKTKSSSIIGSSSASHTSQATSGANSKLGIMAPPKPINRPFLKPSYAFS
FEN1 inh-2: confirmation of human FEN1 inhibitors; shares compounds with FEN1 inh-1; FEN1 flap cleavage, TAMRA/BHQ2 fluorogenic DNA substrate; Potency, µM, usual class: inhibitors; 880 compounds, 79% hits; also: potency is read from the fitted curve at half-maximal effect; nearly all actives have a fitted effect of over 60% in size
* marks the source's active call; other numbers are inactive results; i = inactive; ? = inconclusive; . = no result given; [ ] = another dose, or the depositor's remark. Unless noted, calls follow the shape of the dose curve; as a rule, active = well fitted curve in the direction sought with a large enough effect; inconclusive = small, poorly fitted or top-dose-only effect, or another doubt; inactive = no such curve, though single readings can be large; an effect the other way counts as inactive or inconclusive.

SMILES | WRN helicase inh | FEN1 inh-1 | APE1 inh | RECQ1 inh | PI5P4K alpha inh | BLM helicase inh | FEN1 inh-2
O=C1C=CC(=O)N1c1ccc(O)cc1 | -8% | -33% | 1% | -8% | -19 | -4% | .
CC1(C)C(=O)Nc2ccccc2N1C(=O)COC(=O)c1ccc([N+](=O)[O-])o1 | -29% | 20µM* | -35% | . | 1 | . | 19*
Cc1ccccc1C1=C/C(=C(\SS/C(C(=O)c2ccc(OCC(=O)O)c(Cl)c2Cl)=C2\C=C(c3ccccc3C)SS2)C(=O)c2ccc(OCC(=O)O)c(Cl)c2Cl)SS1 | 22µM* | 56µM* | . | . | -98* | . | ?
O=C(CN1C(=O)N/C(=C\c2cccn2-c2cccc(C(=O)O)c2)C1=O)Nc1ccc(Cl)cc1 | . | . | . | . | . | . | 60*
CCN(CC)CCNC(=O)c1cc2c(-c3ccc(Cl)cc3)nn(C)c2s1 | 48% | 28µM* | -11% | 24% | -1 | 220% | 38*
CC1=NC(Nc2nc(C)c3ccccc3n2)=NC(C)(C)C1 | 43%[57.1 µM] | 40µM* | -2% | 1% | -10 | 84% | 48*
Oc1ccc(CNCc2ccc3c(c2)OCO3)c2cccnc12 | . | . | 5% | . | . | . | .
Cc1ccc(C)c(N2CCN(C(=O)c3c(C)oc4nc(C)nc(N5CCOCC5)c34)CC2)c1 | . | 4% | . | . | . | 0% | .
O=C(COC(=O)c1ccc([N+](=O)[O-])s1)NCc1ccc(F)cc1 | -5%[11.6 µM] | -10% | 32µM* | -7% | -4 | -18% | 6.7*
CCC1CN(C(=O)Nc2ccc(Br)cc2F)c2ccccc2S1 (configuration not stated) | . | 16% | . | . | . | -4% | .
COc1cc(O)c2c(c1)C(=O)c1cc(C)cc(O)c1C2=O | . | . | -7% | 0% | . | 1% | .
CCC(CC)C1C(C#N)=C(N)Oc2cc(C)oc(=O)c21 (configuration not stated) | -5% | 7% | 17% | -11% | . | -5% | .
Cc1cccc2cc(C(c3nnnn3C(C)(C)C)N(Cc3ccco3)CC3CCCO3)c(=O)[nH]c12 (configuration not stated) | 1.7µM* | ? | 28µM* | -8% | -25 | -14% | 27*
Nc1cccc2c(O)cc(S(=O)(=O)O)cc12 | ? | 8.9µM* | . | . | -88* | . | 43*
CCN(CC)CCC(=O)Nc1cccc2c1C(=O)c1ccccc1C2=O | ? | 16µM* | ? | -21% | 1 | 52% | 6*
O=S(=O)(c1ccc(=S)[nH]c1)N1CCCCC1 | -5% | -11% | -1% | . | -1 | . | .
CCCCC1(C)Cc2ccccc2C(=S)N1 (configuration not stated) | -3% | 5% | -5% | -1% | . | 1% | .
CSCC[C@H](NC(=O)[C@H](CC(C)C)NC(=O)CNC(=O)[C@H](Cc1ccc(O)cc1)NC(=O)[C@H](Cc1ccccc1)NC(=O)[C@H](CCCCN)NC(=O)[C@H](CC(N)=O)NC(=O)[C@@H]1CCCN1C(=O)[C@H](CC(=O)O)NC(=O)[C@H](C)NC(=O)[C@@H]1CCC(=O)N1)C(N)=O | . | . | 10% | 0% | . | 4% | .
Cc1cccc(C)c1NC(=O)CN1C(=O)S/C(=C\c2cccn2-c2cccc(C(=O)O)c2)C1=O | ? | 50µM* | -11% | -6% | -69* | -19% | 76*
O=C(CN1C(=O)/C(=C/c2ccco2)SC1=S)Nc1ccc(C(=O)O)c(O)c1 | 35µM* | 3% | ? | . | -68* | 43% | 27*
CC1CCN(C(=O)COC(=O)c2ccc([N+](=O)[O-])o2)CC1 | -10%[11.6 µM] | ? | -38% | . | 2 | . | 6*
Cc1ccc(C(=O)/C=C/c2cc(Br)cc(Br)c2O)o1 | 79µM* | ? | 40% | . | -28 | -18% | 85*
CCCCn1cc(S(=O)(=O)c2ccc(Cl)cc2)c(=O)c2cc(F)c(N3CCCC(C)C3)cc21 (configuration not stated) | . | 14% | . | . | . | -3% | .
N=C1/C(=C\c2ccc(-c3ccc(C(=O)O)cc3)o2)C(=O)N=C2SC=C(c3ccccc3)N12 | -24%[11.6 µM] | 50µM* | -12% | ? | -70* | 5% | ?
O=C(N/N=C/c1cc(Cl)c(O)c(Cl)c1)c1cc2c(ccc3ccccc32)o1 | ? | 50µM* | -38% | . | -77* | -15% | ?
SMILES | WRN helicase inh | FEN1 inh-1 | APE1 inh | RECQ1 inh | PI5P4K alpha inh | BLM helicase inh | FEN1 inh-2
O=C(NCCCN1CCN(c2ccccc2F)CC1)C1COc2ccccc2C1 (configuration not stated) | . | 1% | . | . | . | -1% | .
Cc1ccc(S(=O)(=O)N(CC(=O)Nc2ccccc2C(=O)O)c2cccc(Cl)c2C)cc1 | 1%[11.6 µM] | 11% | -7% | 10% | ? | -8% | .
Cc1ccc(S(=O)(=O)c2ncccc2N)cc1 | 1% | 16% | 13% | . | 5 | -2% | .
COC(=O)C1C2CC3c4[nH]c5cc(OC)ccc5c4CCN3CC2CC(OC)C1OC (configuration not stated) | . | . | . | . | . | -3% | .
COc1ccc(NCc2cc3cc4c(cc3n(CC(=O)Nc3ccc(C)c(C)c3)c2=O)OCO4)cc1 | . | -11% | . | . | . | -8% | .
O=C(COC(=O)c1ccc([N+](=O)[O-])o1)NC1CCCCC1 | -2%[11.6 µM] | ? | -16% | . | 0 | . | 6.7*
COc1cc(O)c(C(C)=O)c(CC(=O)O)c1 | 45µM* | 22µM* | 8.9µM* | ? | -13 | 3% | 60*
COC/C=C/C1=CC2=CC(=O)C(C)(OC(=O)c3cnc4ccccc4n3)C(=O)C2=CN1C1CCCCC1 (configuration not stated) | . | . | 14% | 9%[11.5 µM] | . | -21% | .
N#Cc1c(N)nc2c(c1-c1cccnc1)CCCCC2 | 10% | -4% | 21% | i | . | -2% | .
Clc1ccc(-c2csc3ncnc(Sc4nnnn4C4CC4)c23)cc1 | . | -26% | . | . | . | . | .
O=C(O)c1c2cc(Br)ccc2nc2[nH]c(=O)[nH]c(=O)c12 | 0% | -4% | . | . | -11 | . | .
CCOC(=O)c1c(S(=O)(=O)N2CCCC(C(=O)N3CCN(c4cc(C)ccc4C)CC3)C2)c(C)n(C)c1C (configuration not stated) | . | 0% | . | . | . | -8% | .
CC(C)Cn1c(N)c(C(=O)COC(=O)c2ccc([N+](=O)[O-])o2)c(=O)n(C)c1=O | 2%[11.6 µM] | ? | -6% | -10% | -7 | -5% | 9.5*
NNC(=O)c1oc2nc(-c3ccco3)cc(-c3ccco3)c2c1N | ? | 50µM* | ? | ? | -26 | ? | 38*
CC(=O)Nc1ccc2c(c1)C(=O)c1ccccc1C2=O | -16% | -14% | -9% | 0% | 2 | -7% | .
CN(C)CCCN1C(=O)c2cccc3cccc(c23)C1=O | -3%[11.6 µM] | ? | -2% | . | 3 | 94% | 67*
Cc1ccc(CN2C(=O)C(=O)c3cc(Br)cc(C)c32)cc1 | . | ? | . | . | . | -10% | .
COc1ccc(OC)c(-c2nnc3n2N=C(c2ccc(OC)c(O[C@H]4CCOC4)c2)CS3)c1 | . | . | -5% | . | . | . | .
Nc1ccn([C@@H]2O[C@H](CO)[C@H](O)C2(F)F)c(=O)n1 | . | . | . | . | . | 3% | .
COc1cc(OC)c(/C=C/c2ccccn2)c(OC)c1 | . | 14% | . | . | . | . | .
